# Measured values: PubChem BioAssay AID1224865 (Sanford-Burnham Center for Chemical Genomics, 2016)
# Where “and” joins values, the source holds several entries; their conditions need not be identical. Equal entries are not always repeated. The whole screen tested about 360,000 compounds, of which about 1,100 (0.31%) were called active. Cut-off read from the data, not from the text of the source: active = activity change above about 30% (passing the limit was not always enough); inactive = the rest. Many of the other results were omitted from the sample, so actives are more common in it than they were. Some structures have more than one record in an assay (separate samples or runs), and their calls can disagree.
# Target: Hepatocyte nuclear factor 4-alpha (Homo sapiens) (UniProt P41235)
# Experiment: change in binding of human HNF4A to DNA, primary screen, biochemical, fluorescence polarization, FITC-DNA (AID 1224865)
# Settings: 1 h, at 10 µM, stronger effect = higher value
# Sequence of Hepatocyte nuclear factor 4-alpha (Homo sapiens) (P41235 whole entry, looked up): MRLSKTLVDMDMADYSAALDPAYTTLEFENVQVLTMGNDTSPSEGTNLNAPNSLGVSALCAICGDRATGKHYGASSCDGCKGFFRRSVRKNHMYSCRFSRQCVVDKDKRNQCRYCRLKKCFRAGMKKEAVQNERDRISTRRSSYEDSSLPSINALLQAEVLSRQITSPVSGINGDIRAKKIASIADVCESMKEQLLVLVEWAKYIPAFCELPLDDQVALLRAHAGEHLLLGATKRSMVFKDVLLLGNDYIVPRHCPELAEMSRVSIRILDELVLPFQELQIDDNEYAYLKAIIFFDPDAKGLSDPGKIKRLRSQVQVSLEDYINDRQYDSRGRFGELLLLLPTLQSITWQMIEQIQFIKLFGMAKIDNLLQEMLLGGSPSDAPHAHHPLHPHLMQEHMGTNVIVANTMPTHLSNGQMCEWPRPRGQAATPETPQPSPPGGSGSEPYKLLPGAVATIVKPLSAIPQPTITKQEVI
row,Structure (SMILES),activity change
1,O=C(CCN1C(=O)c2ccccc2C1=O)NNC(=O)c1ccc(Cl)cc1Cl,-1.42% (inactive)
2,COc1cc(C=NC2CCCCC2)ccc1O,1.88% (inactive)
3,COc1cc(C)c(CN2CCN(C(=O)CCC(=O)c3ccc(C)s3)CC2)cc1OC,-0.43% (inactive)
4,Fc1cccc(Cc2c(-c3ccc(Cl)cc3)nc3ccc(Cl)cn23)c1,6.82% (inactive)
5,CCc1ccc2oc(-c3ccc(N)cc3)nc2c1,71.8% (active)
6,O=C(Nc1cccc(-c2nc3ccccc3[nH]2)c1)c1ccc(C(=O)Nc2cccc(-c3nc4ccccc4[nH]3)c2)cc1,81.8% (active)
7,COC(=O)c1c(C)oc(C)c1S(=O)(=O)Nc1ccc(C(C)C)cc1,-0.92% (inactive)
8,COc1ccc(CCNC(=O)C(=O)NCC2OCCN2S(=O)(=O)c2cccs2)cc1OC (configuration not stated),5.44% (inactive)
9,CCCCc1nccn1CCn1ccnc1CCCC,-1.42% (inactive)
10,CCOc1ccc(C(=O)Nc2cccc(-c3ccc4nncn4n3)c2)cc1,-0.86% (inactive)
11,O=[N+]([O-])c1ccc(N=NNc2ccc([N+](=O)[O-])cc2)cc1,54.8% (active)
12,N#Cc1ccc(C(=O)Nc2cccc3cccnc23)c(F)c1,43.6% (active)
13,O=C(COC(=O)Cc1ccccc1F)NNC(=O)c1ccc(Cl)cc1,-2.29% (inactive)
14,COCCNC(=O)c1cc2c(Br)ccc(Br)c2nc1N,-2.58% (inactive)
15,COc1ccc(/C=C(\NC(=O)c2ccccc2)C(=O)NCCN2CCOCC2)cc1OC,-1.85% (inactive)
16,Cc1nc2ccccc2n1CC(O)c1ccccc1 (configuration not stated),-4.17% (inactive)
17,COc1cc(N=Cc2c(O)c3ccccc3oc2=O)c(OC)cc1Cl,98.2% (active)
18,Cc1cccc(C)c1NC(=O)C(c1cccc2ccccc12)n1c(=O)c(-c2ccco2)nc2ccccc21 (configuration not stated),32.4% (inactive)
19,CCc1ccc(C2C(C#N)=C(N)N(N(C)C)C3=C2C(=O)CCC3)s1 (configuration not stated),0.21% (inactive)
20,C=CC[C@H](CC(=O)N(CCO)Cc1ccccc1)C(=O)N[C@@H](COC(=O)[C@@H](CC=C)Cc1ccc(F)cc1)Cc1ccccc1,2.32% (inactive)
21,CCOC(=O)c1cc(NC(=O)c2ccc(Cl)cc2)c(=O)oc1-c1ccccc1,-0.75% (inactive)
22,CC(C)C[C@H](NC(=O)[C@@H]1O[C@H]1C(=O)O)C(=O)NCCCCN=C(N)N,2.71% (inactive)

row,Structure (SMILES),activity change
1,COc1ccc(C(C)=O)cc1COC(=O)Cn1cnc2ccccc2c1=O,3.19% (inactive)
2,Cc1c(N=Nc2ccc(N(C)C)cc2)c(=O)n(-c2ccccc2)n1C,35.5% (active)
3,Cc1cccc(COc2ccccc2/C=N/Nc2ccc([N+](=O)[O-])cc2)c1,53.2% (active)
4,COc1cc(O)c2c(=O)c3c(O)c(O)ccc3oc2c1OC,3.57% (inactive)
5,CC[n+]1cc(C)ccc1/C=C/c1ccc(N(C)C)cc1,76.1% (active)
6,Cc1cc(C)n2nc(C(=O)Nc3cccc(S(=O)(=O)N4CCOCC4)c3)nc2n1,-1.39% (inactive)
7,COC(=O)c1c(NC(=O)CN2CCN(S(=O)(=O)c3ccccc3[N+](=O)[O-])CC2)sc2c1CCC(C)C2 (configuration not stated),0.7% (inactive)
8,COC(=O)c1ccc(C(=O)OC)c(NC(=S)N2CCN(c3ccc(F)cc3)CC2)c1,-1.17% (inactive)
9,CCOc1ccc(C(=O)Nc2cccc(SC)c2)cc1,0.43% (inactive)
10,O=C1CCC(C(=O)N2CCCCO2)CN1Cc1cccc(C(F)(F)F)c1 (configuration not stated),1.26% (inactive)
11,COc1ccccc1CNC(=O)c1ccc(N(C)S(=O)(=O)c2ccc(C)cc2)cc1,0.49% (inactive)
12,COc1ccc(-c2nc3cc(C)ccn3c2NC2CCCCC2)cc1SC1CCCCC1,47.8% (active) and 27.6% (inactive)
13,CCN1/C(=C\c2ccc3ccccc3[n+]2CC)Sc2cc(C)ccc21,81.5% (active)
14,Cc1ccc2[nH]c(=O)c(CN3CCCCC3)c(-c3ccccc3)c2c1,-1.94% (inactive)
15,Oc1ccc(/C=N/N(Cc2ccccc2)c2ccccc2)cc1,-0.08% (inactive)
16,CCOC(=O)/C(C#N)=C/c1ccc(N2CCCCC2)cc1,42.2% (active)
17,Cc1ccc(CNC(=O)c2ccc(CS(=O)Cc3cccc(Cl)c3)o2)cc1 (configuration not stated),1.72% (inactive)
18,CCOC(=O)N1CCN(C(=O)C2CCN(S(C)(=O)=O)CC2)CC1,30.5% (active)
19,COc1cc(=O)[nH]c(=O)n1C(=O)Cc1ccccc1,2.22% (inactive)
20,C#CCOCCOCCOCCNc1nc(N2CCN(C(=O)[C@H](CO)n3cc([C@@H](N)C(C)C)nn3)CC2)nc(N2CCN(C(=O)[C@H](CCC(=O)O)n3cc([C@@H](N)[C@H](C)CC)nn3)CC2)n1,-0.8% (inactive)
21,O=C(CCN1C(=O)/C(=C/c2cccs2)SC1=S)NNC(=O)c1cccc(O)c1,42.1% (active)
22,Cn1cccc1/C=C1\SC(=S)N(NC(=O)c2ccc(Cl)cc2)C1=O,74.6% (active)

row,Structure (SMILES),activity change
1,O=C(/C=C/c1ccc([N+](=O)[O-])o1)NNC(=O)c1ccc(F)cc1,0.84% (inactive)
2,Cc1nc(N)sc1N=Nc1c(C)n(C)n(-c2ccccc2)c1=O,6.08% (inactive)
3,CCOc1ccc(/C=C(/NC(=O)c2ccccc2)C(=O)NCCC(=O)O)cc1,1.05% (inactive)
4,Cc1ccc(S(=O)(=O)N2CCC(C)CC2)cc1C(=O)NCc1ccccn1,0.82% (inactive)
5,Cc1ccc(CC2S/C(=C(/C#N)C(=O)N3CCOCC3)N(c3ccccc3)C2=O)cc1 (configuration not stated),0.2% (inactive)
6,COc1ccc(C2COC(=O)C2=N)c(NC(=O)c2ccccc2)c1 (configuration not stated),-5.12% (inactive)
7,CCCn1nc(C(=O)N2CCCc3ccccc32)c2ccccc2c1=O,0.42% (inactive)
8,COc1cccc(-c2nc3nc(C)cc(C)n3c2NC2CCCCC2)c1,3.94% (inactive)
9,Oc1ccc(N=Cc2c(O)ccc3ccccc23)cc1,72% (active)
10,O=C(COC(=O)/C=C/c1cccc(Cl)c1)NCCc1ccccc1,1.96% (inactive)
11,COc1ccc(-c2cc(C(F)(F)F)nc(S(C)(=O)=O)n2)cc1OC,-0.66% (inactive)
12,COc1ccc(CNC(=O)CN(Cc2ccc(Cl)cc2)S(C)(=O)=O)cc1,1.96% (inactive)
13,Cc1c(C(=O)NCCN2C(=O)S/C(=C\c3cccs3)C2=O)cccc1[N+](=O)[O-],-0.17% (inactive)
14,CCn1c(SCC(=O)Nc2ccc3c(c2)OCCO3)nc2c(c1=O)SC(C)C2 (configuration not stated),1.48% (inactive)
15,CC(C)n1c(O)c(N=Nc2ccccn2)c2ccccc21,0.04% (inactive)
16,CCCCOC(=O)Nc1nnc(CC(=O)NCc2ccccc2)s1,-1.39% (inactive)
17,O=C(NC1CCCCC1)C(c1cc2ccccc2o1)n1c(=O)c(-c2ccco2)nc2ccccc21 (configuration not stated),45.8% (active)
18,COc1ccc(Nc2cc(Sc3ccc(OC)cc3)ncn2)cc1,7.05% (inactive)
19,CN1C(=O)C(CC(N)=O)N(NC(=O)c2ccc(Cl)cc2)C1=S (configuration not stated),-1.5% (inactive)
20,CCOc1ccc(Oc2nc(C)cc(OC)n2)nn1,0.35% (inactive)
21,COc1ccc(CCNS(=O)(=O)c2cn(C)nc2C)cc1,1.38% (inactive)
22,CCOC(=O)[C@@H]1[C@H]2COc3cc(OC)ccc3[C@H]2N2C(=O)N(c3ccc(F)cc3)C(=O)[C@]12C,-1.52% (inactive)

row,Structure (SMILES),activity change
1,O=C(O)c1ccc(N=NN2CCOCC2)cc1,1.22% (inactive)
2,Cc1ccc(Cl)cc1NC(=S)N(CCN(C)C)Cc1cccs1,-2.05% (inactive)
3,COc1cccc(/C=C/C(=O)OCC(=O)N2CCCc3ccccc32)c1,-0.26% (inactive)
4,O=[N+]([O-])c1ccc(COc2ccccc2CN2CCOCC2)cc1,4.14% (inactive)
5,Nc1c(N(CCCO)C(=O)C2CCCC2)c(=O)[nH]c(=O)n1Cc1ccccc1,-0.45% (inactive)
6,CCc1ccc(CN2C(=O)c3ccccc3C2C(=O)NCC2CCCO2)cc1 (configuration not stated),0.41% (inactive)
7,CCC(c1nc2ccccc2[nH]1)n1c(=O)c(-c2cccs2)nc2ccccc21 (configuration not stated),4.95% (inactive)
8,O=C(NCc1ccncc1)c1cccc(NS(=O)(=O)c2ccc(F)c(F)c2)c1,-3.8% (inactive)
9,CCOC(=O)/C(C#N)=C\c1c(C)cc(C)c(COC(C)=O)c1C,2.55% (inactive)
10,COCCCn1c(=O)/c(=C/c2ccccc2OC(C)C)s/c1=C(\C#N)C(=O)Nc1ccc(C(=O)O)cc1,21.5% (inactive)
11,C=CCn1c(SCC(=O)NC(=O)Cc2ccccc2)nc2ccccc2c1=O,1.95% (inactive)
12,Cc1ccc(CNC(=O)c2cccc3c2C(=O)c2ccc(N4CCC(C)CC4)cc2S3(=O)=O)cc1,45.8% (active)
13,CC(=O)c1c(C)[nH]c(C(=O)OCC(=O)NCCC(C)C)c1C,-3.31% (inactive)
14,O=S(=O)(Cc1ccc(Cl)cc1Cl)c1ccc(Cl)cc1,1.8% (inactive)
15,CCCN(CCC)c1nc2c(C)cccn2c(=O)c1/C=C1/SC(=S)N(Cc2ccco2)C1=O,8.02% (inactive)
16,CCOC(=O)C1CCCN(C(=O)CSc2nnc3nc(C)cc(C)n23)C1 (configuration not stated),-2.41% (inactive)
17,COc1cccc(NS(=O)(=O)c2ccc3[nH]cc(C(=O)NCCCOC(C)C)c(=O)c3c2)c1,0.82% (inactive)
18,CCCCCCCNc1nc(Cl)nc(NCCO)n1,1.28% (inactive)
19,CCOC(=O)c1cccc(NC(=O)c2ccc(F)cc2F)c1,7% (inactive)
20,CCOC(=O)C1CCN(C(=O)C2CCN(S(=O)(=O)N3CCCC3)CC2)CC1,-3.6% (inactive)
21,Cc1ccn2c(c1)nc(=O)c1cc(S(=O)(=O)N3CCC(C)CC3)ccc12,4.48% (inactive)
